Experimental data published in the antibiotic and cytotoxicity screens of Wong et al. (2023).
Out of some 39,000 compounds screened, about 3,300 (8.5%) were called active. What follows is part of a selection rich in actives, with near analogues and random picks from the rest.

These molecules were tested on HepG2 (assay: cytotoxicity call (relative viability < 0.9)). Conditions: 10 µM.

| SMILES | cytotoxicity call |
| --- | --- |
| Clc1ccc(COC(Cn2ccnc2)c2ccc(Cl)cc2Cl)cc1.O=[N+]([O-])O (stereo unspecified) | active |
| C[C@@H]1CN([C@H](C)CO)C(=O)c2cccc(NC(=O)C3CCCCC3)c2O[C@H]1CN(C)Cc1ccc(C(=O)Nc2ccccc2N)cc1 | inactive |
| Cn1c(=O)[nH]c(=O)c2c(=O)cc[nH]c21 | inactive |
| C[C@@H]1CN([C@@H](C)CO)C(=O)c2cc(NC(=O)Nc3ccc(C(F)(F)F)cc3)ccc2O[C@@H]1CN(C)C(=O)Nc1ccc2c(c1)OCO2 | active |
| c1cnc2ccc3ncccc3c2c1 | inactive |
| O=C(O)c1ccc2c(ccc3nn(-c4ccc(/C=C/c5ccc(-n6nc7ccc8cc(C(=O)O)ccc8c7n6)cc5S(=O)(=O)O)c(S(=O)(=O)O)c4)nc32)c1 | inactive |
| C[C@@H]1CN([C@H](C)CO)C(=O)Cc2cc(NC(=O)Nc3ccccc3)ccc2O[C@H]1CN(C)Cc1ccc(C(F)(F)F)cc1 | inactive |
| C[C@@H]1CN([C@H](C)CO)C(=O)c2cccc(NC(=O)c3ccncc3)c2O[C@H]1CN(C)S(=O)(=O)c1cn(C)cn1 | inactive |
| COc1ccc(C#Cc2cnc3c(c2)C(=O)N([C@H](C)CO)C[C@H](C)[C@H](CN(C)S(=O)(=O)c2ccc(C)cc2)O3)cc1OC | inactive |
| C[C@@H]1CN([C@@H](C)CO)C(=O)Cc2cc(NC(=O)Nc3ccc(C(F)(F)F)cc3)ccc2O[C@H]1CN(C)Cc1ccc(C(=O)O)cc1 | inactive |
| C[C@@H]1CN([C@H](C)CO)S(=O)(=O)c2ccc(C#Cc3ccncc3)cc2O[C@H]1CN(C)S(=O)(=O)c1ccccc1 | active |
| O=C(C[C@@H]1C[C@H]2c3cc(NC(=O)c4ccc5c(c4)OCO5)ccc3O[C@H]2[C@H](CO)O1)NCCc1ccccc1 | inactive |
| COCC#Cc1cnc2c(c1)C(=O)N([C@H](C)CO)C[C@@H](C)[C@@H](CN(C)S(=O)(=O)c1cn(C)cn1)O2 | inactive |
| CCCNC(=O)N1C[C@@H](O)COC[C@H]2O[C@@H](CC(=O)N3CCOCC3)CC[C@@H]21 | inactive |
| C[C@@H]1CCCCO[C@@H](CN(C)C(=O)C2CCCCC2)[C@H](C)CN([C@H](C)CO)C(=O)c2cc(NC(=O)Nc3cccc4ccccc34)ccc2O1 | inactive |
| COc1ccc(C)c2c1CCCC2=O | inactive |
| Cc1noc(C)c1S(=O)(=O)N(C)C[C@@H]1Oc2ccc(NS(=O)(=O)c3cn(C)cn3)cc2CC(=O)N([C@H](C)CO)C[C@@H]1C | inactive |
| CCS(=O)(=O)N1CC[C@]2(CC1)CN([C@@H](CO)c1c2c2ccc(cc2n1C)OC)C(=O)Nc1c(noc1C)C | inactive |
| C[C@@H]1CN([C@H](C)CO)C(=O)c2cccc(NS(=O)(=O)c3ccccc3)c2O[C@@H]1CN(C)Cc1ccc(-c2ccccc2)cc1 | active |
| C[C@H](CO)N1C[C@H](C)[C@H](CN(C)S(=O)(=O)c2ccccc2)Oc2ccc(NC(=O)c3ccncc3)cc2CC1=O | inactive |
| C[C@@H]1CN([C@H](C)CO)C(=O)c2cc(NC(=O)CCC(F)(F)F)ccc2O[C@@H](C)CCCCO[C@@H]1CN(C)Cc1ccc(Cl)c(Cl)c1 | active |
| C[C@@H]1CN([C@@H](C)CO)S(=O)(=O)c2ccc(C#Cc3ccncc3)cc2O[C@H]1CN(C)C(=O)C1CCOCC1 | active |
| C[C@@H]1CN([C@@H](C)CO)C(=O)c2cccc(NC(=O)Nc3ccc4c(c3)OCO4)c2O[C@@H]1CN(C)Cc1ccc(C(F)(F)F)cc1 | inactive |
| C[C@H]1CN([C@@H](C)CO)S(=O)(=O)c2ccc(-c3cccnc3)cc2O[C@H]1CN(C)CC1CCOCC1 | inactive |

| SMILES | cytotoxicity call |
| --- | --- |
| COc1ccc(S(=O)(=O)Nc2cccc3c2O[C@H](CN(C)C(=O)NC(C)C)[C@@H](C)CN([C@H](C)CO)C3=O)cc1 | inactive |
| CN1C(=O)c2cc(NC(=O)Nc3ccccc3F)ccc2OC[C@H]2O[C@@H](CC(=O)NCc3ccc(-c4ccccc4)cc3)CC[C@@H]21 | inactive |
| N=C(N)SCCN1C(=O)c2ccccc2C1=O | inactive |
| COc1ccc(CN(C)C[C@H]2OCCCC[C@H](C)Oc3ccc(NC(=O)Nc4cccc5ccccc45)cc3C(=O)N([C@@H](C)CO)C[C@H]2C)cc1 | inactive |
| C[C@@H]1CCCCO[C@H](CN(C)Cc2ccccc2)[C@H](C)CN([C@@H](C)CO)C(=O)c2cc(NC(=O)CCC(F)(F)F)ccc2O1 | inactive |
| COc1ccc(NC(=O)Nc2ccc3c(c2)C(=O)N([C@H](C)CO)C[C@H](C)[C@@H](CN(C)S(=O)(=O)c2ccc(F)cc2)OCCCC[C@@H](C)O3)cc1 | inactive |
| O=C(O)Cc1ccc(O)c(O)c1 | inactive |
| C[C@@H]1CCCCO[C@H](CN(C)Cc2ccc3c(c2)OCO3)[C@H](C)CN([C@H](C)CO)C(=O)c2cc(NS(=O)(=O)c3ccc(F)cc3)ccc2O1 | inactive |
| COC(=O)[C@@H]1CC(=O)N(C(C)C)C1 | inactive |
| O=C(O)CC1CCOCC1 | inactive |
| C[C@@H]1CCCCO[C@H](CN(C)S(=O)(=O)c2ccc(Cl)cc2)[C@@H](C)CN([C@H](C)CO)C(=O)c2cc(NC(=O)Cc3ccccc3)ccc2O1 | active |
| C[C@H]1CCCCO[C@H](CN(C)Cc2ccc(Cl)c(Cl)c2)[C@@H](C)CN([C@@H](C)CO)C(=O)c2cc(NS(=O)(=O)c3ccc(F)cc3)ccc2O1 | inactive |
| Cc1noc(C)c1S(=O)(=O)N(C)C[C@@H]1OCCCC[C@@H](C)Oc2ccc(NC(=O)Nc3cccc4ccccc34)cc2C(=O)N([C@@H](C)CO)C[C@H]1C | inactive |
| COc1ccccc1OCC(O)CO (stereo unspecified) | inactive |
| C=CC(C1=CC(=O)C=CC1=O)c1ccccc1 (stereo unspecified) | active |
| CN(C)CCCCNC(=O)[C@@H]1C[C@@H]2C(=O)N[C@@H](CCCC[N+](C)(C)C)C(=O)N2[C@@H]1c1cccc(OCCO)c1 | inactive |
| C[C@H](CO)N1C[C@H](C)[C@@H](CN(C)S(C)(=O)=O)Oc2cc(C#Cc3ccc(F)cc3)ccc2S1(=O)=O | inactive |
| C=C(C)[C@H]1CC=C(C)CC1 | inactive |
| C[C@@H]1CN([C@H](C)CO)C(=O)Cc2cc(NC(=O)Nc3ccc(C(F)(F)F)cc3)ccc2O[C@H]1CN(C)Cc1ccc(C(=O)O)cc1 | inactive |
| O=C(O)C[C@@H]1CC[C@@H]2[C@H](COC[C@H](O)CN2S(=O)(=O)c2ccc(F)cc2)O1 | inactive |
| C[C@@H]1CN([C@H](C)CO)C(=O)c2cccc(NC(=O)c3cnccn3)c2O[C@H]1CN(C)Cc1ccccc1 | active |
| C[C@@H]1CN([C@@H](C)CO)C(=O)c2c(c3ccccc3n2C)-c2ccccc2CO[C@H]1CN(C)C(=O)Nc1ccccc1 | inactive |
| O=c1c(O)cccc2cc(O)c(O)c(O)c12 | inactive |
| Cc1cc(Nc2ncc(Cl)c(Nc3ccccc3S(=O)(=O)C(C)C)n2)c(OC(C)C)cc1C1CCNCC1 | active |

| SMILES | cytotoxicity call |
| --- | --- |
| COc1ccc(-c2nc(-c3ccc(C)cc3C)cs2)cc1 | inactive |
| CC(C)(C)NC(=O)C1CN(Cc2cccnc2)CCN1CC(O)CC(Cc1ccccc1)C(=O)NC1c2ccccc2CC1O (stereo unspecified) | active |
| Cc1ccc(S(=O)(=O)N(C)C[C@H]2Oc3cc(C#Cc4ccccc4)ccc3S(=O)(=O)N([C@@H](C)CO)C[C@H]2C)cc1 | inactive |
| CC(COc1ccccc1)N(CCCl)Cc1ccccc1.Cl (stereo unspecified) | inactive |
| C[C@H](CO)N1C[C@H](C)[C@@H](CN(C)C(=O)c2cnccn2)Oc2cc(C#CCC3CCCC3)ccc2S1(=O)=O | active |
| Cc1noc(C)c1NC(=O)Nc1ccc2c(c1)CC(=O)N([C@H](C)CO)C[C@H](C)[C@@H](CN(C)Cc1ccc(C(=O)Nc3ccccc3N)cc1)O2 | inactive |
| C[C@H]1CCCCO[C@@H](CN(C)C(=O)Nc2ccc3c(c2)OCO3)[C@@H](C)CN([C@@H](C)CO)C(=O)c2cc(NC(=O)C3CCCCC3)ccc2O1 | inactive |
| C[C@@H]1CN([C@H](C)CO)C(=O)c2cc(NS(=O)(=O)c3cn(C)cn3)ccc2O[C@H]1CN(C)Cc1ccncc1 | inactive |
| C=CCC[C@@H](Cc1ccc(F)cc1)C(=O)O[C@@H](CNC(=O)[C@H](CC=C)CC(=O)N(CCO)Cc1ccccc1)c1ccccc1 | active |
| C[C@@H]1CCCCO[C@H](CN(C)C(=O)CCC(F)(F)F)[C@H](C)CN([C@H](C)CO)C(=O)c2cc(NS(=O)(=O)c3ccc(Cl)cc3)ccc2O1 | inactive |
| COCC#Cc1ccc([C@H]2[C@@H](CO)N3C(=O)CN(C(=O)C4CCOCC4)C[C@H]23)cc1 | inactive |
| COc1ccc(S(=O)(=O)Nc2ccc3c(c2)CC(=O)N([C@@H](C)CO)C[C@@H](C)[C@H](CN(C)Cc2ccc(C(=O)O)cc2)O3)cc1 | inactive |
| C[C@@H]1CN([C@H](C)CO)C(=O)Cc2cc(NC(=O)CCC(F)(F)F)ccc2O[C@H]1CN(C)Cc1ccc(Oc2ccccc2)cc1 | active |
| COc1ccc(NC(=O)Nc2ccc3c(c2)C(=O)N([C@@H](C)CO)C[C@@H](C)[C@H](CN(C)C(=O)Nc2cccc4ccccc24)OCCCC[C@@H](C)O3)cc1 | inactive |
| C[C@H]1O[C@@H](OC[C@H]2O[C@@H](Oc3c(-c4ccc(O)c(O)c4)oc4cc(O)cc(O)c4c3=O)[C@@H](O)[C@@H](O)[C@@H]2O)[C@@H](O)[C@@H](O)[C@@H]1O | inactive |
| C=CCOC(=O)[C@H]1[C@@H]2C(=O)O[C@@H](c3ccccc3)[C@@H](c3ccccc3)N2[C@@H](c2ccc(OCCOC(=O)[C@H]3C[C@H]4C(=O)N[C@@H](CC(C)C)C(=O)N4[C@H]3c3ccc(O)cc3)cc2)[C@]12C(=O)Nc1ccccc12 | inactive |
| CCOC(=O)C1=NNC[C@@H]1C(=O)OCC | inactive |
| C[C@@H]1CN([C@H](C)CO)C(=O)Cc2cc(NC(=O)Nc3cccc4ccccc34)ccc2O[C@H]1CN(C)S(=O)(=O)c1ccc(F)cc1 | inactive |
| C[C@@H]1CN([C@@H](C)CO)C(=O)c2cc(C#CCN(C)C)cnc2O[C@H]1CN(C)Cc1cccc(C(=O)O)c1 | inactive |
| Cc1ccc(N2C(=O)c3ccccc3[C@](C)(C(=O)NCCN3CCOCC3)[C@@H]2c2ccc(CO)cc2)nc1 | inactive |
| C[C@H]1CCCCO[C@H](CN(C)Cc2ccc3c(c2)OCO3)[C@@H](C)CN([C@@H](C)CO)C(=O)c2cc(NC(=O)Nc3ccc(F)cc3)ccc2O1 | active |
| COc1ccc(S(=O)(=O)N(C)C[C@@H]2OCCCC[C@H](C)Oc3ccc(NC(=O)Nc4ccc(F)cc4)cc3C(=O)N([C@H](C)CO)C[C@@H]2C)cc1 | inactive |
| C[C@H](CO)N1C[C@H](C)[C@H](CN(C)C(=O)Cc2ccccc2)OCCCC[C@H](C)Oc2ccc(NC(=O)CCC(F)(F)F)cc2C1=O | inactive |
